Compound activity as filed in PubChem BioAssay.
Jurkat NFkB inh – lowers PMA/ionomycin-induced NF-kB signal in Jurkat cells. AID 435003. PMA/ionomycin-induced NF-kB luciferase reporter, luminescence. actives 0.53% (n = 330,000). inhibition, % at 4 µM; in the data active = inhibition above about 50%
Gli-Sufu antag – blocks Gli-Sufu signaling in a luciferase reporter; Sufu-KO-LIGHT fibroblasts, Gli luciferase reporter luminescence; inhibition, % at 5 µM; actives 0.74% (n = 340,000); AID 588413;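 active = inhibition above about 55%, limit read from the data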
Mdm2-MdmX inh – human Mdm2/MdmX binding inhibition; SaOS-2 split-luciferase Mdm2/MdmX complementation, luminescence; inhibition, % at 8 µM; actives 3% (n = 330,000); AID 485346;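 active = inhibition of at least 50% at 8 µM in the primary screen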
Target sequence (O15151 whole entry, looked up): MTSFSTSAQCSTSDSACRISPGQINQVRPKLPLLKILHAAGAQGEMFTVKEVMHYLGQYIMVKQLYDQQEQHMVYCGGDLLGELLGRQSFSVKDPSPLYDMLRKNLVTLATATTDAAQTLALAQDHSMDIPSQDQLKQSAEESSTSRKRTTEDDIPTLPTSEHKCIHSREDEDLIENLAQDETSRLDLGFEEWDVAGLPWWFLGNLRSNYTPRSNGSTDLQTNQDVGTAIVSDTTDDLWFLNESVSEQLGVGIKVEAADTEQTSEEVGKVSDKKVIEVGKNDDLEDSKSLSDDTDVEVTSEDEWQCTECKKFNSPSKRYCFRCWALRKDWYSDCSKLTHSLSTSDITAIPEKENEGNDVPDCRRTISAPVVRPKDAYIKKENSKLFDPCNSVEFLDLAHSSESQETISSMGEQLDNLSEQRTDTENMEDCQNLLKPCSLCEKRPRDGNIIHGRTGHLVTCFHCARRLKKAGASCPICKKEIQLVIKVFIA
Target sequence (Q00987 whole entry, looked up): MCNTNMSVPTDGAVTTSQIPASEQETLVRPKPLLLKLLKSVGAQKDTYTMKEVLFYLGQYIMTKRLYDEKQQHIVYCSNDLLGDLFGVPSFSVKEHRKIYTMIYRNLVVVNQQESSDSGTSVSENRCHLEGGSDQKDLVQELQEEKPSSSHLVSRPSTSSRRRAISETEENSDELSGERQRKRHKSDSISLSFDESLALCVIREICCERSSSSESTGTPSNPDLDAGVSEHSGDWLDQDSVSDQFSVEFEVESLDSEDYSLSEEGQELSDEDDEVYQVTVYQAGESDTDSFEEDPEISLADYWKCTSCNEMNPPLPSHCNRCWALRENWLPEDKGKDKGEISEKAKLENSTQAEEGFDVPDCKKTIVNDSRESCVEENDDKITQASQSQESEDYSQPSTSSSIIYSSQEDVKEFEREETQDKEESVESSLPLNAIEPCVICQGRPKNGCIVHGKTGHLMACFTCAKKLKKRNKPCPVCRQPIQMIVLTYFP
Shn3 inh set2 – reduces Shn3 3'UTR luciferase signal in osteoblasts. Clone20 osteoblast Shn3 3'UTR firefly luciferase, 24 h. inhibition, % at 12.5 µM. actives 0.52% (n = 360,000). AID 588674;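 active = mean inhibition of at least 75% with every replicate also reaching 75%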
697 NFkB inh – lowers PMA/ionomycin-induced NF-kB signal in 697 B cells. inhibition, % at 4 µM. 697 B-cell NF-kB luciferase reporter, 16 h. actives 0.33% (n = 330,000); in the data active = inhibition above about 35%
697 NFkB conf – inhibitors of the PMA/ionomycin-induced NF-kB reporter in 697 B cells, retest | 697 B-cell NF-kB luciferase, 16 h | inhibition, % at 4 µM | actives 35% (n = 2,000) | shares compounds with 697 NFkB inh | AID 449746; in the data active = inhibition mostly above about 28%, no sharp cut-off; inactive = mostly below about 22%
Mdm2 MdmX conf – human Mdm2/MdmX binding inhibition, confirmed; inhibition, % at 8 µM; luminescent assay; AID 489028; shares compounds with Mdm2-MdmX inh; actives 55% (n = 10,000); in the data active = inhibition above about 40%
FLuc counter – inhibits full-length luciferase, flagging false Mdm2/MdmX hits | shares compounds with Mdm2-MdmX inh | SaOS-2 full-length luciferase counterscreen, luminescence | inhibition, % at 8 µM | actives 77% (n = 6,200);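 active = mean inhibition at 8 µM reaching about 37%, which flags the compound as non-specific, limit read from the data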;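 note: p53-null SaOS-2 cells with luciferase driven by a doxycycline-inducible promoter; compound on cells about two nights before reading with doxycycline added after day one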
Each line names hits and unclear results; the compound was inactive in the other large screens (follow-up assays come after a bar, where shown). Sampled rows, rich in hits. Any-hit rate of the full collection: about 3.8%.

CCOc1ccccc1CNC(=O)c1cc2oc3ccccc3c2n1C	Mdm2-MdmX inh 83.7 | 697 NFkB conf inactive | Mdm2 MdmX conf 86.8 | FLuc counter inactive
COc1ccc(-c2nc(CN3CCN(Cc4ccccc4)CC3)c(C)o2)cc1	none
CCc1c(C(=O)NC2CCCc3ccccc32)[nH]c(C)c1C(C)=O (centres undefined)	Mdm2-MdmX inh 85 | 697 NFkB conf inactive | Mdm2 MdmX conf 65 | FLuc counter 52
COc1cc2c(cc1C1NC(=S)NC(C)=C1C(N)=O)CCCC2 (centres undefined)	Mdm2-MdmX inh 66.4, 697 NFkB inh 42.6 | 697 NFkB conf inactive | Mdm2 MdmX conf inactive | FLuc counter 85.7
Cc1ccc(C(=O)OC(C)C(=O)NC(C)CCc2ccccc2)o1 (centres undefined)	none
Cc1nc2c(-c3ccc(F)cc3)cnn2c(N)c1-c1ccccc1	Mdm2-MdmX inh 91.0 | 697 NFkB conf inactive | Mdm2 MdmX conf 86.7 | FLuc counter 110.2
COc1cccc(CN2CCNC(=O)C2CC(=O)N(C)Cc2cnccn2)c1OC (centres undefined)	none
COc1ccc(C2=Nn3c(nnc3-c3ccccc3F)SC2)cc1OC1CCCC1	Mdm2-MdmX inh 100 | 697 NFkB conf inactive | Mdm2 MdmX conf 86 | FLuc counter inactive
CC1=CC(C)(C)Nc2ccc(OC(=O)CN3C(=O)c4ccccc4C3=O)cc21	Mdm2-MdmX inh 96.6, 697 NFkB inh 59.4 | 697 NFkB conf 39.0 | Mdm2 MdmX conf inactive | FLuc counter inactive
Cc1ccc2nsnc2c1NC(=O)Cc1ccc(Cl)cc1	none
CSc1ccc(/C=N/Nc2ccc(Cl)c(C(=O)O)c2)cc1	none | 697 NFkB conf inactive
Oc1ccc(N=Nc2ccc3c(c2)OCO3)c2ccccc12	Mdm2-MdmX inh 94 (no result: Gli-Sufu antag, Shn3 inh set2) | 697 NFkB conf inactive | Mdm2 MdmX conf 92 | FLuc counter 59
C[C@@H]1CC=C[C@H]2[C@H]1C(=O)N(Cc1ccccc1)[C@H]2c1ccc(-c2ccc(N(C)C)cc2)cc1F	none
CCc1nc(N=Nc2c(O)[nH]c3ccccc23)c2c3c(sc2n1)CCC3	Mdm2-MdmX inh 87.5, 697 NFkB inh 37.2 (no result: Gli-Sufu antag) | 697 NFkB conf inactive | Mdm2 MdmX conf inactive
CC(=O)/C(C#N)=C1\NC(=O)C(Cc2ccccc2C)S1 (centres undefined)	Mdm2-MdmX inh 83 | 697 NFkB conf inactive | Mdm2 MdmX conf 70 | FLuc counter 41
Nc1nc(N)nc(COc2ccccc2)n1	none
COc1cccc(N2CCN(c3ncnc4c3[nH]c3ccc(F)cc34)CC2C)c1 (centres undefined)	Gli-Sufu antag 91.2, Mdm2-MdmX inh 98.4, Shn3 inh set2 96.5, 697 NFkB inh 71.2 | 697 NFkB conf 91.4 | Mdm2 MdmX conf 100.2 | FLuc counter inactive
COc1ccc(NS(=O)(=O)c2ccc(F)c(Cl)c2)cn1	none
COc1ccc(CCNC(=O)c2cc3c(=O)n4ccccc4nc3n(CC3CCCO3)c2=N)cc1 (centres undefined)	none (no result: Jurkat NFkB inh, Mdm2-MdmX inh, 697 NFkB inh)
COc1ccc(CNC(=O)O[C@H]2CN(C(=O)OC(C)C)N(C(=O)OC(C)C)[C@@H]3CN(S(=O)(=O)c4ccc(C)cc4)C[C@]23O)cc1OC	none (no result: Jurkat NFkB inh, Gli-Sufu antag, Mdm2-MdmX inh, 697 NFkB inh)
Cc1cc(C)c(C(=O)NC2CCCc3c2cnn3-c2cccc(C)c2C)o1 (centres undefined)	Mdm2-MdmX inh 78 | 697 NFkB conf inactive | Mdm2 MdmX conf 75 | FLuc counter 43
CCOn1c(-n2nc(C)cc2C)nc2ccccc2c1=O	none
Cc1ccccc1-c1n[nH]c(=S)n1/N=C/c1c(C)nn(-c2ccccc2)c1C	Mdm2-MdmX inh 87 | 697 NFkB conf inactive | Mdm2 MdmX conf 53 | FLuc counter 103
COc1ccccc1NC(=O)N(C)C[C@@H]1OCc2cnnn2CCCC(=O)N([C@H](C)CO)C[C@H]1C	none (no result: Jurkat NFkB inh, Gli-Sufu antag, Mdm2-MdmX inh, 697 NFkB inh)
CC1CC(C)CN(CCCNC(=O)Cn2cccc2C(=O)c2ccccc2)C1 (centres undefined)	none
CN1c2ccccc2C(C)(C)C12CC(c1ccc(S(=O)(=O)N3CCCCC3)cc1)=NO2 (centres undefined)	Mdm2-MdmX inh 65 | 697 NFkB conf inactive | Mdm2 MdmX conf 74 | FLuc counter 74
Oc1cccc(-c2nc3ccccc3s2)c1	none | 697 NFkB conf inactive
Cc1ccc(-c2nc3c(Cl)cc(C(F)(F)F)cn3c2Cc2ccccc2)cc1	none (no result: Jurkat NFkB inh, Gli-Sufu antag, Mdm2-MdmX inh, 697 NFkB inh)
O=S(=O)(NCC(c1ccco1)N1CCCCC1)c1ccccc1C(F)(F)F (centres undefined)	none
CCc1nc2c(c(=O)c3ccccc3n2C)c(=O)n1CCc1ccc(OC)cc1	Mdm2-MdmX inh 88 (no result: Gli-Sufu antag, Shn3 inh set2) | 697 NFkB conf inactive | Mdm2 MdmX conf 66 | FLuc counter 123
CCN1CCN(c2ccc(S(=O)(=O)N3CCCCC3)cc2NC(=O)c2cccc(OC(F)F)c2)CC1	none
Cn1c(-c2ccccc2)cc2c3no[n+]([O-])c3ccc21	Mdm2-MdmX inh 57.7, Shn3 inh set2 92.1 | 697 NFkB conf inactive | Mdm2 MdmX conf 73.3 | FLuc counter 52.9
CCN(CC)C(=O)N1c2ccccc2C=Cc2ccccc21	Mdm2-MdmX inh 85 | 697 NFkB conf inactive | Mdm2 MdmX conf 80 | FLuc counter inactive
CCc1c(C)sc(NC(=O)C2CC2c2ccccc2)c1C(N)=O (centres undefined)	Mdm2-MdmX inh 56.7 | 697 NFkB conf inactive | Mdm2 MdmX conf 72.9 | FLuc counter 55.4
COc1ccc(NS(=O)(=O)c2cccc(C(=O)NNC(=O)c3cc(S(N)(=O)=O)ccc3OC)c2)cc1	none
CN(Cc1ccco1)Cc1ccc(O)c2ncccc12	none
CC(=O)c1ccc(N/N=C(/C(N)=O)C2=NC(C)(C)Cc3ccccc32)cc1	Mdm2-MdmX inh 63 | 697 NFkB conf inactive | Mdm2 MdmX conf inactive | FLuc counter 63
CN1c2ccccc2C(C)(C)C12CC(c1cccc(S(=O)(=O)N3CCCC3)c1)=NO2 (centres undefined)	Mdm2-MdmX inh 69 | 697 NFkB conf inactive | Mdm2 MdmX conf 65 | FLuc counter 106
Cc1ccc(/C=C/C(=O)Nc2ncc(C)s2)o1	none
O=C(CCCN1C(=O)/C(=C/c2ccccc2Cl)SC1=S)Nc1ccccn1	Mdm2-MdmX inh 67, 697 NFkB inh 46 | 697 NFkB conf 68 | Mdm2 MdmX conf 55 | FLuc counter inactive
CCN(CC)S(=O)(=O)c1ccc(C2=NOC3(C2)N(C)c2ccccc2C3(C)C)cc1 (centres undefined)	Mdm2-MdmX inh 72 | 697 NFkB conf inactive | Mdm2 MdmX conf 69 | FLuc counter 79
CSCC[C@H](NC(=O)Nc1ccc(S(N)(=O)=O)cc1)C(=O)O	none
